Measured values: PubChem BioAssay (NCATS)
A number with no mark means an inactive call. The call rests on the fitted dose curve; in most records, active means well fitted activation curve with a large enough effect; inconclusive means small, poorly fitted or top-dose-only effect, or effect the other way; inactive means flat fitted curve, though single readings scatter.

Assay: Cellular Toxicity (caspase-3) Renal Proximal Tubule (AID 667);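 further: cells exposed to compound for 16 hours at 37 °C before detection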
Settings: renal proximal tubule cells, primary cells freshly taken from rat, solvent-only wells 0%, staurosporine 100%; series mostly up to 91.7 µM; caspase-3 activation: at the top concentration
Description: NIH Chemical Genomics Center [NCGC]
NIH Molecular Libraries Screening Centers Network [MLSCN]
National Institutes of Environmental Health Sciences [NIEHS]
National Toxicology Program [NTP]
We have developed a 1536-well cell-based assay for quantitative high throughput screening (qHTS) against a number of cell lines to determine in vitro caspase 3/7 activity of small molecules. This particular assay uses the primary kidney proximal tubule cells freshly isolated from rat.
NCGC Assay Protocol Summary:
The Caspase-Glo 3/7 assay (Promega) is a homogeneous method to measure caspase-3 and caspase-7 activities in cultured cells. The quantitation of caspase 3/7 activity is based on the cleavage of a peptide-aminoluciferin substrate. After caspase cleaves the substrate the free aminoluciferin is liberated and serves as the substrate of luciferase, which generates the light. The luminescent signal is proportional to the amount of caspase 3/7 activity present.
Using the Caspase-Glo 3/7 assay, the amount of caspase 3/7 activity was measured in the rat kidney proximal tubule cells with complete culture medium following compound treatment for 16 hours. The assay was performed in opaque white 1536-well plates. In the screen, staurosporine and doxorubicin were used as positive controls. Library compounds were measured for their ability to cause the activation of caspase 3/7 in the cell line, as reflected by an increase in luminescence signal, in a concentration-dependent manner. Data were normalized to the controls for basal activity (DMSO only) and 100% stimulation (10 uM staurosporine). AC50 values were determined from concentration-response data modeled with the standard Hill equation.
qHTS protocol for caspase 3/7 assay in rat kidney proximal tubule cells
[Step] [Parameter] [Value] [Description]
1. Reagent; 5 uL; 1000 rat kidney proximal tubule cells/well
2. Time; 5 hr; 37 °C incubation
4. Controls; 23 nL; doxorubicin 7 pM to 100 uM & staurosporine 1.4 pM to 20 uM
5. Time; 16 hr; 37 °C incubation
6. Reagent; 5 uL; Caspase-Glo 3/7 reagent
7. Time; 1 hr; Room Temperature
8. Detection; Luminescence; Viewlux plate reader
Keywords: caspase 3/7, apoptosis, rat kidney proximal tubule cells, luminescence, NTPHTS, NTPHTS_NCGC, NIEHS, EPA, DSSTox, MLSMR, MLSCN, NIH Roadmap, qHTS, NCGC

| SMILES | caspase-3 activation |
| --- | --- |
| CCCCOC(=O)c1ccc(N)cc1 | -4.64% |
| CC(=O)NS(=O)(=O)c1ccc(N)cc1 | 0.143% |
| Cc1c(N(C)C)c(=O)n(-c2ccccc2)n1C | 3.35% |
| CC1CC(OC(=O)c2ccccc2O)CC(C)(C)C1 (configuration not stated) | 2.13% |
| Cc1cc(=O)[nH]c(=S)[nH]1 | 3.94% |
| CCCC(O)C(CC)CO (configuration not stated) | -4.36% |
| CCCCCC(N)=O | -3.41% |
| O=C(c1ccccc1)C(O)c1ccccc1 (configuration not stated) | 8.91% |
| CC(=O)Nc1ccccc1 | -11.2% |
| CC(=O)OCC(COC(C)=O)OC(C)=O | 7.69% |
| CC(=O)Nc1ccc(C(=O)O)cc1 | -7.17% |
| O=C1C(c2[nH]c3ccccc3c2O)=Nc2ccccc21 | -3.61% |
| COc1ccc(O)cc1 | -3.82% |
| CCN(CC)C(=O)c1cccc(C)c1 | 2.44% |
| C=CCNC(N)=S | -2.51% |
| CC(=O)Nc1cccc(O)c1 | -0.372% |
| O=C(O)CCCCC1CCSS1 (configuration not stated) | 2% |
| FC(F)(F)C(Cl)Br (configuration not stated) | 12.3% |
| Cc1cc(C)nc(NS(=O)(=O)c2ccc(N)cc2)n1 | 8.3% |
| O=C1c2cccc(O)c2C(=O)c2c(O)cccc21 | 8.94% |
| Nc1ccc(S(=O)(=O)c2ccc(N)cc2)cc1 | 3.76% |
| CCCCCCCC(=O)OCC(COC(=O)CCCCCCC)OC(=O)CCCCCCC | -2.71% |
